# According to PubChem BioAssay (NCI):
# The panel holds about 83,000 compounds, 20% with a hit somewhere; the sample as a whole holds those more often.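 Compound tested at a single concentration for 48 hours in 96-well plates; a percent growth value below 10 was scored as active.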 A number with no mark means an inactive call. Active and inactive are the calls of the source.
# Test system: SW-620 colon
# Test: NCI-60 one-dose screen, 48 h (100 = growth as untreated, 0 = no growth, -100 = all killed)
# Conditions: 10 µM unless noted
row,Compound,growth
1,CC1=C(C(=O)Nc2ccccc2)C(c2cccc3ccccc23)n2c(nc3ccccc32)N1 (configuration not stated),67.6%
2,COc1ccc(NC(=O)CSc2nnc(-c3ccc(-c4nc5ccccc5[nH]4)cc3)o2)cc1,11.4%
3,COc1cc2cc(C(=O)N3C[C@@H](CCl)c4c3cc(OC(=O)N(C)CCSSCCN3CCOCC3)c3ccccc43)[nH]c2c(OC)c1OC,6.21% (active)
4,CC(=O)C[n+]1cccc2c3ccccc3ccc21,92.3%
5,CC[C@]12C=CCN3CC[C@]4(C(=C(C(=O)OC)C1)Nc1cc(OC)c([C@@H]5[C@H]6O[C@H]6[C@@]6(CC)CC(C(=O)OC)=C7Nc8cc(O)ccc8[C@@]78CCN5[C@@H]68)cc14)[C@@H]32,1.97% (active)
6,Cc1ccccc1Nc1nnc(-c2c[nH]c3ccccc23)o1,19.6%
7,COc1cncc(-c2ccc3ncnc(N4CCc5ccc(Cl)cc54)c3c2)c1,60.7%
8,Clc1ccc2c(NCCNC34CC5CC(CC(C5)C3)C4)ccnc2c1,-47.1% (active)
9,Cn1cc(-c2cc(N)n3nc(-c4c[nH]c5ccccc45)cc3n2)c2cc(Br)ccc21,-84.3% (active)
10,Cc1nn(-c2ccccc2)c2nc(C)n(CC(=O)N/N=C/c3cccc([N+](=O)[O-])c3)c(=O)c12,101%
11,Cc1ccc(S(=O)(=O)Nc2ccc(-c3ccc4c(c3)NC(=O)/C4=C\c3ccc[nH]3)cc2)cc1,47.2%
12,O=C1c2cccc3c(N4CCN(c5ccccc5)CC4)ccc(c23)C(=O)N1c1cccc(-c2nn(-c3ccccc3)cc2-c2nc3ccccc3s2)c1,98%
13,COc1ccc(-c2cc(-c3cc(C(C)C)c(O)cc3C)nn2-c2ccc(S(N)(=O)=O)cc2)cc1,28.2%
14,Clc1ccc(-c2nc3c4c(-c5ccccc5)c(-c5ccccc5)n(Cc5ccccc5)c4ncn3n2)cc1,12%
15,Cc1ccc(-c2cc(C(=O)N=Nc3c(O)[nH]c4ccc(F)cc34)c3ccccc3n2)cc1,19.4%
16,COc1ccc(/C=C/c2nc3ccccc3n3c(-c4cccc([N+](=O)[O-])c4)nnc23)cc1,-22.3% (active)

row,Compound,growth
1,O=C(c1ccc(O)cc1)C1[C@H](c2ccc(Cl)cc2)[C@@H](c2ccccc2)NC12C(=O)Nc1ccccc12 (some centres not stated),-12.7% (active)
2,N#C/C(=C1/C(=O)Nc2ccccc21)c1nnc(NC(=O)c2ccc(-n3c(=O)[nH]c4ccccc4c3=O)cc2)s1,65.4%
3,CN(C(=O)CN1C(=O)/C(=C/c2ccco2)SC1=S)C1CCS(=O)(=O)C1 (configuration not stated),99.9%
4,COc1c2c(cc3c1C(CCc1ccccc1)N(C)CC3)OCO2 (configuration not stated),1.49% (active)
5,COc1cc(C2CC(c3ccc(F)cc3)=Nc3c(N)nc(N)nc3N2)ccc1Oc1nc(Nc2ccc(F)cc2)nc(N(C)C)n1 (configuration not stated),31.8%
6,CC(C)C[C@H](NC(=O)CNC(=O)C[C@H]1O[C@@H]2OC3(C)CC[C@H]4[C@H](C)CC[C@@H]([C@H]1C)[C@@]24O3)B(O)O,-0.307% (active)
7,Cc1[nH]nc2ccc3nc(-c4cnn(CCO)c4)c4c(c3c12)CCCC4,29%
8,CCCN(CCC)S(=O)(=O)c1ccc(C(=O)O)cc1.CCCN(CCC)S(=O)(=O)c1ccc(C(=O)O)cc1.[Cl][Pt+2][Cl].[NH2-].[NH2-],20.6%
9,COc1ccc(N=Nc2c(N)nn3c(-c4ccc5c(c4)C=S=C5)ccnc23)cc1,65.5%
10,O=C(NNC(=O)c1ccc(OCc2nc3ccc(Cl)cc3[nH]2)cc1)Nc1ccc(Cl)c(Cl)c1,47%
11,Cc1nc(Nc2ccccn2)sc1C1=NNC(c2ccccc2F)C1 (configuration not stated),32.1%
12,COc1ccc(-c2nc3ccccc3n2CC(=O)N=Nc2c(O)[nH]c3ccc(Br)cc23)cc1,83%
13,CC[C@]12C=CCN3CC[C@@]4(c5ccc(OC)cc5N(C)[C@H]4[C@@](O)(C(=O)OC)[C@@H]1OC(=O)CCC[P+](c1ccc(OC)cc1)(c1ccc(OC)cc1)c1ccc(OC)cc1)[C@@H]32,-82.4% (active)
14,COc1ccc(-c2cc(C(=O)N=Nc3c(O)[nH]c4ccc(Cl)cc34)c3ccccc3n2)cc1OC,103%
15,Fc1ccc(Nc2nnc(-c3c[nH]c4ccccc34)o2)cc1,100%
16,O=C(NN1C(=O)/C(=C/C=C/c2ccc([N+](=O)[O-])o2)SC1=S)c1ccc(O)cc1,-69.1% (active)
